Reference: PubChem BioAssay (NCATS)
Activity calls are given as the source filed them. Calls follow the shape of the dose curve; as a rule, active = well fitted curve in the direction sought with a large enough effect; inconclusive = small, poorly fitted or top-dose-only effect, or effect the other way, or another doubt; inactive = no such curve, though single readings can be large or run the other way.

Experiment: qHTS for Inhibitors of Cell Surface uPA Generation: Validation Assay (AID 493164);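 also: RAW 264.7 macrophage cells exposed to compound for 18 h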
Settings: mouse cells, plasminogen activation; series mostly up to 38.3 µM
Method in brief: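 Compounds are titrated over seven points (2.45 nM–38.3 uM final) onto pre-plated RAW 264.7 cells and incubated for 18 h. Retained intracellular ATP, measured with ATP-Lite, indicates blocked lethal factor entry.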

| Compound | outcome |
| --- | --- |
| CC(C)[N+](C)(CCOC(=O)C1c2ccccc2Oc2ccccc21)C(C)C | inactive |
| CC1=NS(=O)(=O)c2cc(Cl)ccc2N1 | inactive |
| NC1=NCC2c3ccccc3Cc3ccccc3N12 (stereo not given) | inactive |
| O=C(O)CN(CCOCCOCCN(CC(=O)O)CC(=O)O)CC(=O)O | inactive |
| CCO/C([O-])=N/c1c[n+](N2CCOCC2)no1 | inactive |
| CNCCC(Oc1ccccc1OC)c1ccccc1 (stereo not given) | inactive |
| C[N+](C)(C)CCOC(=O)CCC(=O)OCC[N+](C)(C)C | inactive |
| CCN(CC)CCCN(c1ccccc1)C1Cc2ccccc2C1 | inactive |
| CCCN(CCC)CCc1cccc2c1CC(=O)N2 | inactive |
| C[C@@H](O)[C@H]1C(=O)N2C(C(=O)O)=C(SCCN=CN)C[C@H]12 | inactive |
| CCN1CCC[C@H]1CNC(=O)c1c(O)c(Cl)cc(Cl)c1OC | inactive |
| CC(C)COCC(CN(Cc1ccccc1)c1ccccc1)N1CCCC1 (stereo not given) | inactive |
| CC(C)(Oc1ccc(CCNC(=O)c2ccc(Cl)cc2)cc1)C(=O)O | inactive |
| CN1C(=O)CC[C@H]1c1cccnc1 | inactive |
| Cc1nc2ccccn2c(=O)c1CCN1CCC(C(=O)c2ccc(F)cc2)CC1 | inactive |
| NC(=O)c1cn(Cc2c(F)cccc2F)nn1 | inactive |
| CCCCCCCC/C=C\CCCCCCCC(=O)NCc1ccc(O)c(OC)c1 | inactive |
| CN(C(=O)CCCOc1ccc2[nH]c(=O)ccc2c1)C1CCCCC1 | inactive |
| CSc1ccc(C(=O)c2[nH]c(=O)[nH]c2C)cc1 | inactive |
| C[C@]12CC[C@@H]3c4ccc(O)cc4C[C@@H](CCCCCCCCCS(=O)CCCC(F)(F)C(F)(F)F)[C@H]3[C@@H]1CC[C@@H]2O (stereo not given in full) | inactive |
